Potency and affinity values are given separately.
Assay: inhibitors of CD8+ T cell–vesicle binding, dose response, mouse 2C CD8+ T cells, flow cytometry (AID 485284);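 also: drosophila derived vesicles carrying Ld MHC with QL9 peptide plus B7-1 and ICAM-1; vesicle binding seen as anti-B7-1 PE fluorescence on CD8 gated cells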
Details: 2C mouse CD8+ T cell-exosome binding; at 45 µM (top of the series)

Q: Which binding remaining, % of control does the source give for `O=C(OCC(=O)N1CCN(C(=O)c2ccco2)CC1)c1ccccc1Cc1ccccc1` here?
A: 73%

Q: For `CC1CCC(NC(=O)CN2C(=O)NC3(CCCCCC3)C2=O)CC1` (stereo not drawn), which binding remaining, % of control is on record?
A: 101%

Q: With `COc1ccc(NC(=O)CN2CCN(S(=O)(=O)c3ccc(Cl)cc3)CC2)cc1` as the compound, how does the binding remaining, % of control read?
A: 79.2%

Q: With `COc1ccc([C@H]2CC(=O)C=C(c3cc(F)ccc3OC)C2)cc1` as the compound, how does the binding remaining, % of control read?
A: 109%

Q: Which binding remaining, % of control does the source give for `Cc1c(C(=O)N(C)Cc2ccccc2)oc2ccc(S(=O)(=O)N3CCCC3)cc12` here?
A: 120%

Q: For `CCCCN(C(=O)COC(=O)c1ccc(C=O)cc1)c1c(N)n(CCC)c(=O)[nH]c1=O`, which binding remaining, % of control is on record?
A: 50.1%

Q: For `COc1cc(OC)c2cc(C(=O)N[C@H](C(=O)N3CCC[C@H]3C(=O)O)C(C)C)n(C)c2c1`, which binding remaining, % of control is on record?
A: 99.6%

Q: For `CCOC(=O)N1CCC(=NNc2ncc(C(F)(F)F)cc2Cl)CC1`, which binding remaining, % of control is on record?
A: 24.2%

Q: Which binding remaining, % of control does the source give for `CCN(CC)S(=O)(=O)c1ccc2c3c(cccc13)C(=O)N2` here?
A: 56.2%

Q: For `Cn1c(=O)c2cc(S(=O)(=O)NCCC(=O)NC3CCCCCC3)ccc2n(C)c1=O`, which binding remaining, % of control is on record?
A: 83.7%

Q: Which binding remaining, % of control does the source give for `O=C(COC(=O)C1(c2cccc(F)c2)CCCC1)NCc1ccc2c(c1)OCO2` here?
A: 72.1%

Q: With `COc1ccc(NC(=O)Cc2ccc(C)c(C)c2)cc1S(=O)(=O)N1CCCCC1` as the compound, how does the binding remaining, % of control read?
A: 32.4%

Q: With `CCCCCCCCn1c2c(c(=N)c3c1CCC3)CCCC2` as the compound, how does the binding remaining, % of control read?
A: 36.6%

Q: With `CC(C)(C)Nc1nc2nonc2nc1NC(C)(C)C` as the compound, how does the binding remaining, % of control read?
A: 147%

Q: With `O=C(COc1ccccc1)Nc1cc(S(=O)(=O)N2CCOCC2)ccc1N1CCCC1` as the compound, how does the binding remaining, % of control read?
A: 128%

Q: With `CCCNC(=O)CN1CCN(S(=O)(=O)c2ccc(Br)s2)CC1` as the compound, how does the binding remaining, % of control read?
A: 100%

Q: With `CN(CC(=O)Nc1cc(S(=O)(=O)N2CCCC2)ccc1Cl)Cc1ccc2c(c1)OCO2` as the compound, how does the binding remaining, % of control read?
A: 63%

Q: With `O=C(CC12CC3CC(CC(C3)C1)C2)N/N=C/c1ccc([N+](=O)[O-])o1` as the compound, how does the binding remaining, % of control read?
A: 70.5%

Q: For `Cc1ccc(NC(=O)CN2C(=O)N/C(=C/c3ccc(C)s3)C2=O)cc1`, which binding remaining, % of control is on record?
A: 46%

Q: With `CN1CCN(S(=O)(=O)c2ccc(C(=O)Nc3ccccc3)cc2)CC1` as the compound, how does the binding remaining, % of control read?
A: 124%

Q: Which binding remaining, % of control does the source give for `COc1ccc(N2C(=O)CC(Sc3ncn[nH]3)C2=O)c(OC)c1` (stereo not drawn) here?
A: 135%

Q: Which binding remaining, % of control does the source give for `COc1ccc(Nc2ccccc2N)cc1` here?
A: 182%

Q: For `Cc1ccc(C(C)C)c(OCC(=O)N2CCN(c3ncccn3)CC2)c1`, which binding remaining, % of control is on record?
A: 17.4%

Q: With `CCOC(=O)c1c(NC(=O)CN2C(=O)NC3(CCC(C)CC3)C2=O)sc(C)c1-c1ccc(C)cc1` (stereo not drawn) as the compound, how does the binding remaining, % of control read?
A: 108%

Q: Which binding remaining, % of control does the source give for `Cn1c(CNC(=O)CNC(=O)c2ccc(F)cc2)cc(=O)n(C)c1=O` here?
A: 99.6%

Q: Which binding remaining, % of control does the source give for `CS(=O)(=O)c1cccc(-c2csc(N3CCC(C(N)=O)CC3)n2)c1` here?
A: 150%

Q: Which binding remaining, % of control does the source give for `Cc1ccc(S(=O)(=O)Nc2c3ccccc3nc(=O)n2-c2ccccc2)cc1` here?
A: 71.8%

Q: With `CN1CCN(C(=O)c2cc3ccccc3cc2O)CC1` as the compound, how does the binding remaining, % of control read?
A: 178%

Q: With `COc1ccc(NC(=O)[C@H](C)NC(=O)C2CCN(S(=O)(=O)c3ccc(C)cc3)CC2)cc1` as the compound, how does the binding remaining, % of control read?
A: 108%

Q: With `CS(=O)(=O)NCc1ccccc1Br` as the compound, how does the binding remaining, % of control read?
A: 95.9%

Q: Which binding remaining, % of control does the source give for `COc1ccc(CC(=O)OCC(=O)N2CCN(S(=O)(=O)c3ccc(C)cc3C)CC2)cc1` here?
A: 102%

Q: Which binding remaining, % of control does the source give for `CCc1noc(C)c1C(=O)OC(C)C(=O)Nc1ccc2c(c1)OCO2` (stereo not drawn) here?
A: 171%

Q: With `Cc1ccc(Cn2c([N+](=O)[O-])cnc2C)cc1` as the compound, how does the binding remaining, % of control read?
A: 35%
